PPARg SRC3 recr: PPARgamma agonists recruiting SRC-3 coactivator, primary screen, biochemical. biochemical PPARgamma/SRC-3 coactivator recruitment assay. activation, % at 8 µM. 200,000 tested, 0.26% active; in the data active means activation above about 23%
Target sequence (P37231 whole entry, looked up): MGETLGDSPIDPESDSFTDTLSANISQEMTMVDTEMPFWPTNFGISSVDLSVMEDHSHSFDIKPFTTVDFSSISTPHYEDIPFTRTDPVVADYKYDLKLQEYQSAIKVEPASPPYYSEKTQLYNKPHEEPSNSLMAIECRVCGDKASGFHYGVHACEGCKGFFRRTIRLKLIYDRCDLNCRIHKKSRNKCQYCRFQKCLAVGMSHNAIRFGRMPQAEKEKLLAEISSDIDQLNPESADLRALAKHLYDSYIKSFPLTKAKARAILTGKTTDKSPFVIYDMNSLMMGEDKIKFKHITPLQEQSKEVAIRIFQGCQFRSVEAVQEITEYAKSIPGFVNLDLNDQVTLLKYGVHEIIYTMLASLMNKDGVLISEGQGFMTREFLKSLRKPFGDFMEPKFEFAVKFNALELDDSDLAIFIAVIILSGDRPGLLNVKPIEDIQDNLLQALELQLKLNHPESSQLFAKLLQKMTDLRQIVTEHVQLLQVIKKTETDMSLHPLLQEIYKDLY
SRC2 TRFRET art: TR-FRET signal artefacts, primary screen, artefact control for PPARgamma SRC-2 agonist project, biochemical; TR-FRET artefact counter-screen; hits give high values; TR-FRET ratio at 8 µM; 200,000 tested, 0.4% active; AID 1049, 2008; in the data active means TR-FRET ratio above about 2000
PPARg SRC-2 ag: agonists of PPARg-SRC-2 recruitment, primary screen, biochemical, HTS | Peroxisome proliferator-activated receptor gamma (Homo sapiens), P37231 | PPARgamma LBD-SRC-2 recruitment | activation, % at 8 µM | 200,000 tested, 0.34% active | AID 1032, 2008
SRC1 TRFRET art: TR-FRET detection interference compounds, primary screen, artefact control for PPARgamma SRC-1 recruitment agonists, biochemical, TR-FRET emission ratio | TR-FRET detection artefact counter-screen; hits give high values | 99,000 tested, 0.34% active | TR-FRET ratio at 8 µM; in the data active means TR-FRET ratio above about 2300
PPARg SRC1 recr: PPARgamma agonists recruiting SRC-1 coactivator, primary screen, biochemical; Peroxisome proliferator-activated receptor gamma (Homo sapiens), P37231; PPARgamma-SRC-1 coactivator recruitment biochemical assay; activation, % at 8 µM; 200,000 tested, 0.41% active; AID 631, 2007; in the data active means activation above about 19%
SRC3 TRFRET art: TR-FRET detection interference compounds, artefact control for PPARgamma SRC-3 recruitment agonists, biochemical, TR-FRET ratio. TR-FRET artefact counter-screen, PPARgamma/SRC-3 format; hits give high values. TR-FRET ratio at 8 µM. 99,000 tested, 0.39% active. AID 1048, 2008; in the data active means TR-FRET ratio above about 2000
PPARg SRC2 ag: agonists of PPARgamma SRC-2 coactivator recruitment, confirmation, biochemical, HTS; biochemical SRC-2 recruitment by PPARgamma; shares compounds with PPARg SRC3 recr; 790 tested, 52% active; activation, % at 8 µM
PPARg SRC1 conf: PPARgamma agonists recruiting SRC-1 coactivator, confirmation, biochemical | PPARgamma–SRC-1 coactivator recruitment biochemical assay | activation, % at 8 µM | shares compounds with PPARg SRC3 recr | 790 tested, 43% active | AID 1300, 2008; in the data active means activation above about 20%
PPARg SRC3 conf: PPARgamma-driven SRC-3 coactivator recruitment agonists, confirmation, biochemical. shares compounds with PPARg SRC3 recr. biochemical PPARgamma-SRC-3 coactivator recruitment, agonist mode. activation, % at 8 µM. 790 tested, 29% active; in the data active means activation above about 24%
Large screens that a line does not name were inactive (follow-up assays come after a bar, where shown). An excerpt weighted towards active compounds, which were near 0.9% of everything screened. Unless noted, no stated cut-off is given here; in the data, active means activation above about 22%; inactive means the rest.

COc1ccc(C(=O)NCc2ccc3c(c2)cc(C)n3C)cc1OC	none
CCn1cc(/C=N\NC(=O)c2csc3ccccc23)c(C)n1	none (no result: SRC1 TRFRET art, SRC3 TRFRET art)
Cc1ccnc(SCC(=O)Nc2sc3c(c2C#N)CCC(C(C)(C)C)C3)n1 (stereo not drawn)	none (no result: SRC1 TRFRET art, SRC3 TRFRET art)
Cn1c(=O)cc(SCC(=O)NCCN2CCN(c3ccccc3F)CC2)c2cc(Cl)ccc21	PPARg SRC3 recr 92, SRC2 TRFRET art 3707, PPARg SRC-2 ag 107, PPARg SRC1 recr 82 (no result: SRC1 TRFRET art, SRC3 TRFRET art) | PPARg SRC2 ag 59 | PPARg SRC1 conf 39 | PPARg SRC3 conf 42
CN(C)c1ccc(-c2nc3ccccn3c2/N=C/c2ccc(Br)cc2)cc1	none
Cc1cnc(NC(=O)c2ccc(OCC3CCCO3)cc2)s1 (stereo not drawn)	none
Cc1cccc2cc(CN(Cc3ccc(F)cc3)Cc3nnnn3C3CCCC3)c(=O)[nH]c12	PPARg SRC3 recr 62, SRC2 TRFRET art 4917, PPARg SRC-2 ag 112 (no result: SRC1 TRFRET art, SRC3 TRFRET art) | PPARg SRC2 ag inactive | PPARg SRC1 conf inactive | PPARg SRC3 conf inactive
CCC(=O)Nc1ccccc1Sc1ncnc2scc(-c3ccccc3)c12	none
CCCC1O[C@@H]2CC3C4CCC5=CC(=O)C=C[C@]5(C)C4C(OC(C)=O)C[C@]3(C)[C@]2(C(=O)COC(C)=O)O1 (stereo partly drawn)	PPARg SRC3 recr 47.1, PPARg SRC-2 ag 38.2, PPARg SRC1 recr 60.4 (no result: SRC1 TRFRET art, SRC3 TRFRET art) | PPARg SRC2 ag 41.9 | PPARg SRC1 conf 49.0 | PPARg SRC3 conf 48.1
CCOc1ccc2c(c1)nc(SCC(=O)c1cccs1)n2C	none (no result: SRC1 TRFRET art, SRC3 TRFRET art)
Cc1cc2nc(-c3ccc(SCC(=O)Nc4ccc(S(=O)(=O)N5CCCC5)cc4)nc3)[nH]c2cc1C	SRC2 TRFRET art 3000, PPARg SRC-2 ag 39, SRC1 TRFRET art 3103, PPARg SRC1 recr 31, SRC3 TRFRET art 3472 | PPARg SRC2 ag 79 | PPARg SRC1 conf 62 | PPARg SRC3 conf 50
Cc1ccc(C(=O)C2=C(O)C(=O)N(c3ncccn3)C2c2ccc(Cl)cc2)o1 (stereo not drawn)	PPARg SRC3 recr 42.6, SRC2 TRFRET art 2243, PPARg SRC-2 ag 38.1, PPARg SRC1 recr 27.6 (no result: SRC1 TRFRET art, SRC3 TRFRET art) | PPARg SRC2 ag 27.7 | PPARg SRC1 conf 20.9 | PPARg SRC3 conf inactive
N#Cc1cc2ccccc2nc1SCC(=O)Nc1ccc(S(=O)(=O)N2CCCC2)cc1	SRC2 TRFRET art 3014, PPARg SRC1 recr 19 (no result: SRC1 TRFRET art, SRC3 TRFRET art) | PPARg SRC2 ag inactive | PPARg SRC1 conf inactive | PPARg SRC3 conf inactive
CNC(=S)N1N=C(c2ccc(C)cc2)CC1c1ccc(Cl)cc1 (stereo not drawn)	SRC2 TRFRET art 2072, PPARg SRC-2 ag 23 (no result: SRC1 TRFRET art, SRC3 TRFRET art) | PPARg SRC2 ag inactive | PPARg SRC1 conf inactive | PPARg SRC3 conf inactive
Cc1cc(C)c2[nH]c(=O)c(CN(Cc3ccc4c(c3)OCO4)Cc3nnnn3C3CCCC3)cc2c1	none (no result: SRC1 TRFRET art, SRC3 TRFRET art)
O=C(c1cc(COc2ccc(F)cc2Cl)on1)N1CCC(OCc2cccnc2)CC1	none
Cc1cc(NC(=O)COc2ccc3oc4ccccc4c3c2)no1	PPARg SRC1 recr 27 (no result: SRC1 TRFRET art, SRC3 TRFRET art) | PPARg SRC2 ag inactive | PPARg SRC1 conf inactive | PPARg SRC3 conf inactive
Cc1ccc(OCC(=O)NS(=O)(=O)c2ccccc2)cc1	none
Brc1ccc(-c2nn3c(-c4ccco4)nnc3s2)o1	PPARg SRC3 recr 115, SRC2 TRFRET art 3538, PPARg SRC-2 ag 99, PPARg SRC1 recr 75 (no result: SRC1 TRFRET art, SRC3 TRFRET art) | PPARg SRC2 ag 76 | PPARg SRC1 conf 52 | PPARg SRC3 conf 53
O=C(CSc1ncnc2c1oc1ccccc12)Nc1nc2ccccc2s1	PPARg SRC3 recr 39, PPARg SRC1 recr 30 (no result: SRC1 TRFRET art, SRC3 TRFRET art) | PPARg SRC2 ag 44 | PPARg SRC1 conf 31 | PPARg SRC3 conf 28
CC(C)C[C@H](NC(=O)OC(C)(C)C)c1nnc(SCc2cccc(F)c2)o1	none (no result: SRC1 TRFRET art, SRC3 TRFRET art)
O=c1c2oc3ccccc3c2ncn1Cc1ccccc1F	none (no result: SRC1 TRFRET art, SRC3 TRFRET art)
COc1ccc2c(c1)O[C@@H](c1cccc(C(F)(F)F)c1)[C@H](OC(=O)N[C@H]1CCCc3ccccc31)C2=O	PPARg SRC-2 ag 24.5 | PPARg SRC2 ag inactive | PPARg SRC1 conf inactive | PPARg SRC3 conf inactive
CCC(C)NS(=O)(=O)c1ccc(OCC(=O)NCc2cccnc2)cc1 (stereo not drawn)	none (no result: SRC1 TRFRET art, SRC3 TRFRET art)
O=C1CCC(CCC(=O)N2CCCC(C(=O)c3cccc(C(F)(F)F)c3)C2)=NN1 (stereo not drawn)	none
N#C/C(=C\c1ccc(N2CCOCC2)o1)c1nc2ccccc2[nH]1	PPARg SRC-2 ag 26, PPARg SRC1 recr 25 (no result: SRC1 TRFRET art, SRC3 TRFRET art) | PPARg SRC2 ag inactive | PPARg SRC1 conf inactive | PPARg SRC3 conf inactive
CCOc1ccc2c(c1)nc(SCC(=O)c1ccc(Br)s1)n2C	PPARg SRC3 recr 28, PPARg SRC-2 ag 29, PPARg SRC1 recr 20 (no result: SRC1 TRFRET art, SRC3 TRFRET art) | PPARg SRC2 ag 35 | PPARg SRC1 conf 26 | PPARg SRC3 conf 25
COc1cc(CNc2ccc(N3CCCC3)cc2)cc(Cl)c1OC	none
COc1ccccc1CNC(=O)CSc1cc(=O)n(C)c2ccccc12	SRC2 TRFRET art 2116, PPARg SRC-2 ag 25, PPARg SRC1 recr 22 | PPARg SRC2 ag inactive | PPARg SRC1 conf inactive | PPARg SRC3 conf inactive
Cc1cccc(Nc2nn3c(=O)c4ccccc4nc3s2)c1	PPARg SRC3 recr 37, PPARg SRC1 recr 31 (no result: SRC1 TRFRET art, SRC3 TRFRET art) | PPARg SRC2 ag 27 | PPARg SRC1 conf inactive | PPARg SRC3 conf inactive
Nc1c(C(=O)Nc2ccc(Br)cc2)sc2nc(-c3ccco3)ccc12	PPARg SRC-2 ag 23 (no result: SRC1 TRFRET art, SRC3 TRFRET art) | PPARg SRC2 ag inactive | PPARg SRC1 conf inactive | PPARg SRC3 conf inactive
Cc1ccc(/C=C/C(=O)Nc2ccc(N(C)C)cc2)o1	PPARg SRC-2 ag 25, PPARg SRC1 recr 25 | PPARg SRC2 ag inactive | PPARg SRC1 conf inactive | PPARg SRC3 conf inactive
CCOC(=O)Cc1csc(NC(=O)CSc2nc(-c3ccccc3)c(C#N)c(=O)[nH]2)n1	none
Cc1nn(C(=O)c2nn(C)cc2[N+](=O)[O-])c(C)c1Cl	none
COc1ccc(CC(=O)NNC(=O)COc2ccc3ccccc3c2)cc1	PPARg SRC3 recr 142, SRC2 TRFRET art 3867, PPARg SRC-2 ag 214, SRC1 TRFRET art 6123, PPARg SRC1 recr 194, SRC3 TRFRET art 4430 | PPARg SRC2 ag 256 | PPARg SRC1 conf 196 | PPARg SRC3 conf 169
